In PubChem BioAssay AID1347165 (National Center for Advancing Translational Sciences (NCATS), 2019):
Out of some 220,000 compounds screened, about 5,700 (2.6%) were called active. About 18% were inconclusive and are not listed. For the sample, actives were picked, then their nearest neighbours and some compounds at random. Values without a mark were called inactive. Calls come from the whole dose curve; as a rule, active = well fitted inhibition curve with a large enough effect; inconclusive = small, poorly fitted or top-dose-only effect; inactive = no such curve, though single readings can be large or run the other way.

Target: Lysine-specific demethylase 5B (Homo sapiens) (UniProt Q9UGL1)
Assay: Primary screen for KDM5B Histone Demethylases FDH-coupled qHTS; note: nearly all actives have a fitted effect of over 70% in size; for activity change, negative = inhibition: 0% is about no effect
Settings: FDH-coupled NADH fluorescence (FDH is formaldehyde dehydrogenase); series mostly up to 57.7 µM; activity change, negative = inhibition: at the top concentration
How it was run: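 Inhibition is measured as reduced NADH fluorescence generation from FDH coupling to formaldehyde release. Truncated KDM5BΔAP at 200 nM final acts on H3K4me3 peptide (12.5 µM in substrate mix) in pH 7.5 HEPES buffer with Tween-20, 30 min, room temperature.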
Potency is the fitted concentration of half-maximal effect.

Sequence of Lysine-specific demethylase 5B (Homo sapiens) (Q9UGL1 whole entry, looked up): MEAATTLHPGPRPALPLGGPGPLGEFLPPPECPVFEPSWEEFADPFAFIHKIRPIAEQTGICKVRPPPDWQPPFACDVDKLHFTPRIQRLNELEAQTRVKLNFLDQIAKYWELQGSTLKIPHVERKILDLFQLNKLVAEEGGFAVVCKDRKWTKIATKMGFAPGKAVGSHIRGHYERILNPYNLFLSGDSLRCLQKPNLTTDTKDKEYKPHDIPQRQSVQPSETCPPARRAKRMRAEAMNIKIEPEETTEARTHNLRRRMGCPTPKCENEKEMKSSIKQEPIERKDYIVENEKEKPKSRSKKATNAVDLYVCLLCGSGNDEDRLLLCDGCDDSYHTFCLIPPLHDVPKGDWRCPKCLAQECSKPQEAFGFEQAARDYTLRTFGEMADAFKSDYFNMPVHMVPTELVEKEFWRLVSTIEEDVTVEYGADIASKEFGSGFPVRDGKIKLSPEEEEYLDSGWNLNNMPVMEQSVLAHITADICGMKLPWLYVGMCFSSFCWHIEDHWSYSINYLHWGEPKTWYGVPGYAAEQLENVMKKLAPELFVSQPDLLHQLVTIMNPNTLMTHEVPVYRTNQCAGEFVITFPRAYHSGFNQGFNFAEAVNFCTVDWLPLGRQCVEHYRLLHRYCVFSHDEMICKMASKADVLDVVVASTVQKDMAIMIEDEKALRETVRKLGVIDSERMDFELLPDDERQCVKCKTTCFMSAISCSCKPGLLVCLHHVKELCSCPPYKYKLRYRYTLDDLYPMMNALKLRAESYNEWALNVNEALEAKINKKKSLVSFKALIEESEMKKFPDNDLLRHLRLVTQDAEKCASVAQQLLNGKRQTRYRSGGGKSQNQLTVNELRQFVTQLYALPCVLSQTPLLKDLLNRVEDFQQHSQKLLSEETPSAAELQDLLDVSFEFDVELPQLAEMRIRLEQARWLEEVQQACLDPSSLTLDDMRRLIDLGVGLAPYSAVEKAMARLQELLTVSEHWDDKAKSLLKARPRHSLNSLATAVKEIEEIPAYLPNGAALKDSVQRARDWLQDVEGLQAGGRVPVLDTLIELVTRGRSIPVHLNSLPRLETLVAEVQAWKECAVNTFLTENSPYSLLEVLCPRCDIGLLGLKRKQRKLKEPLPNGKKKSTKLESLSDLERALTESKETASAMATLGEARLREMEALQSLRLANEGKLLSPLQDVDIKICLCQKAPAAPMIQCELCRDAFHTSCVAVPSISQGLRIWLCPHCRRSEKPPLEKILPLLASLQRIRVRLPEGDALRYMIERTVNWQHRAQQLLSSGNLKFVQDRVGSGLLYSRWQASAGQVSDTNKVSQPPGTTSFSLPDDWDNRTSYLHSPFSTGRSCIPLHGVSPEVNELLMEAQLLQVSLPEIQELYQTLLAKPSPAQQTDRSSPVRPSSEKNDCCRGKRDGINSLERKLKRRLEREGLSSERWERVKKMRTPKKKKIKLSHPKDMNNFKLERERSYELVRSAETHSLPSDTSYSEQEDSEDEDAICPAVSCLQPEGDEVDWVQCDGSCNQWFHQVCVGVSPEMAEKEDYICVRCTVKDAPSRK

Structure (SMILES)	Potency	activity change, negative = inhibition
CCOC(=O)C(O)(c1ccc(N(CC)C(=O)Nc2ccc(Cl)cc2)cc1)C(F)(F)F (configuration not stated)	–	-0.426%
CC(C)(O)CCc1cccc(C(=O)NC2CCN(c3ncccc3C#N)CC2)c1	22.4 µM (active)	–
COC(=O)[C@@H]1CN(C(=O)c2cccnc2)CCN1C(C)=O	–	-12% [at 115 µM]
Cc1nc(CCNS(=O)(=O)c2cccnc2)no1	–	-10.3%
Cc1ccccc1NC(=O)C1CC(=O)Nc2nc(SCc3ccccc3)nn21 (configuration not stated)	–	0.918%
CCOc1nccnc1NC1CCN(C(=O)c2cccnc2)CC1	28.2 µM (active)	–
COc1ccccc1C1=NS(=O)(=O)N(C)C(C(=O)N2CCN(Cc3ccccc3)CC2)=C1	–	-13.6%
CCn1ccc2cc(S(=O)(=O)N3CCC(C(=O)NCC4CCCO4)CC3)ccc21 (configuration not stated)	–	24.8%
Cn1c(Oc2cccc(Cl)c2)nc2c1c(=O)n(Cc1ccc(F)cc1)c(=O)n2C	–	4.11%
CC1CCCN(CC(=O)Nc2cc(Cl)ccc2Oc2ccccc2)C1 (configuration not stated)	–	21.3%
Cc1ccc2c(=O)cc(C(=O)N(Cc3ccc(Cl)cc3)C3CCS(=O)(=O)C3)oc2c1C (configuration not stated)	–	-7.92%
CCc1cccc2c(C(=O)C(Nc3cccc(CO)c3)c3ccccc3)c[nH]c12 (configuration not stated)	–	-20.6%
CCOc1ccc(/C=C2/Cc3c(O)cccc3C2=O)cc1	–	11.1%
CCCn1c(CN2CCCCC2)nc2cc(NC(=O)c3cc(OC)c(OC)c(OC)c3)ccc21	–	5.88%
O=C(c1nc2c(o1)CCN(Cc1ccccc1F)CC2)N1CCOCC1	–	-4.96% [at 86.2 µM]
CC(C)c1ncc(Cl)c(C(=O)O)n1	–	16.6%
CC(C)(C)C(=O)COC(=O)c1cc(-c2ccccc2)c(N2CCOCC2)s1	–	-15.4%
O=C(NC1CCN(c2nc3ncccc3o2)CC1)c1ccc(F)cc1	35.5 µM (active)	–
O=C(Nc1ccccc1F)c1ccc2c(c1)n(Cc1ccccc1)c(=O)c1ccnn12	31.6 µM (active)	–
COc1ccc(-n2cnc3cc(C(=O)NC4CCCC4)ccc32)cc1	–	-23.1%
CCNC(=O)c1noc(-c2ccc[nH]c2=O)n1	–	-6640%
O=C(CCc1cccs1)N(CC1CCOC1)C1CC1 (configuration not stated)	–	16.4%

Structure (SMILES)	Potency	activity change, negative = inhibition
Cc1cccc(OC(C)C(=O)Nc2cc(-c3ccc(F)c(F)c3)no2)c1C (configuration not stated)	–	-3.36%
CC(C)c1nc(CNC(=O)c2ccc(N(C)C)nc2)no1	–	-12.7%
CCCCCCCCCCS(=O)(=O)CCSC(=N)N	–	-42.4%
O=C(NC/C(=N/NC(=O)c1cccnc1)c1ccccc1)c1ccccc1	–	-10%
Cc1ccc(S(=O)(=O)N(C)Cc2ccccc2C(F)(F)F)cc1	–	3.72% [at 86.2 µM]
Cc1nc2scc(CC(=O)NC(C)C)n2c(=O)c1-c1cc(C)n(-c2cccc(Cl)c2)n1	28.2 µM (active)	–
COc1ccc(Nc2cc(Cl)ccc2C(=O)O)cn1	–	-24.1%
O=C(c1ccccc1)c1ccc(C2CC2)cc1	–	10.3%
Cc1ccc(S(=O)(=O)NC(=O)c2cccc(C)c2)cc1	–	-7.21%
O=C(CSc1nc2ccccc2nc1N1CCCC1)N1CCN(c2ccccc2)CC1	–	8.38%
O=C(N[C@@H]1CN(Cc2cccnc2)C[C@H]1CO)c1cccnc1	–	-2.06%
CCc1noc(-c2ccn3c(CNC(=O)c4ccco4)nnc3c2)n1	28.2 µM (active)	–
COc1ccc(CNC(=O)c2ccc(CS(=O)c3ccc(C)cc3)o2)cc1OC (configuration not stated)	–	-8.94%
O=C(c1ccccc1F)N1CCC2(CC1)C(=O)Nc1ccccc12	–	-1.94% [at 149 µM]
COCCNC(=S)NC1CC(C)(C)NC(C)(C)C1	–	33.5%
CCC1CCc2c(sc(NC(=O)C(CC)CC)c2C#N)C1 (configuration not stated)	–	-14.6%
CN(C)CCNC(=O)C[C@@H]1c2nc(NC(=O)c3ccc(C(C)(C)C)cc3)sc2C[C@@H]2[C@](C)(CO)[C@H](O)CC[C@]21C	–	0.551%
Cc1ccc(OCCOc2cccc(/C=N/NC(N)=O)c2)cc1	–	10.1%
CCNC(=O)[C@@H]1CCCN1[C@@H](C(=O)NC)c1ccccc1OC	–	-6.62% [at 86.2 µM]
NC(=O)c1ccc(NC(=O)CCc2ncc(-c3ccc(F)cc3)o2)cc1	–	-4.37%
COc1ccccc1-c1ccc(C(=O)O)cc1	112 µM (active)	–
COc1nc2nc(CC3CC3)n(C)c2cc1-c1cccc(NC(C)=O)c1	35.5 µM (active)	–

Structure (SMILES)	Potency	activity change, negative = inhibition
O=c1cc(-c2cccnc2)oc2c(-c3ccccc3O)nccc12	–	-14.1% [at 86.2 µM]
CN(C)C[C@@H]1CN(S(C)(=O)=O)C[C@H]1NC(=O)c1nn(C)c2ccccc12	28.2 µM (active)	–
CCc1nn(C(C)C(=O)NCc2ccccc2Cl)c(=O)c2cc3occc3n12 (configuration not stated)	–	8.4%
O=c1[nH]c(C2CCCN(Cc3ccc(-c4ccsc4)cc3)C2)nc2ccc(F)cc12 (configuration not stated)	79.4 µM (active)	–
O=C(c1ccccc1)c1ccc(C(=O)N2CCN(c3ccccc3)CC2)cc1	–	-3.85%
O=[N+]([O-])c1cc(C(F)(F)F)ccc1NCCc1ccncc1	–	32.7%
O=C(NCCc1c[nH]c2ccc(Cl)cc12)c1ccccc1	–	-16.9%
COCCN1Cc2nc(NCc3ccccc3)ccc2OCC1=O	35.5 µM (active)	–
Cc1ccc2c(Cn3cc(S(=O)(=O)N(C)C)ccc3=O)cc(=O)oc2c1	–	-7.98%
CN(CCc1cn[nH]c1)c1ccc(-c2nc(-c3ccccc3F)no2)cn1	28.2 µM (active)	–
N#C/C(=C/c1cccnc1)C(=O)NCCc1ccccc1	–	6.13%
O=C(c1ccsc1)N1CCN(c2nnc3ccc(C(F)(F)F)cn23)CC1	–	-11.3%
O=C(CSc1nc2ccccc2s1)Nc1ccc2c(c1)CCC2	–	23.2%
Fc1ccc(Cc2nc3nccc(-c4ccco4)n3n2)cc1	20 µM (active)	–
O=C(NCC1CC1)c1nc2c(o1)CCN(Cc1cccc(F)c1F)CC2	–	-26.9% [at 86.2 µM]
Cc1ccc(OCC(=O)Nc2ccc3oc(=O)ccc3c2)cc1C	–	-15.1%
Cc1ccc(C(=O)C(C)Sc2nnc3ccccn23)cc1 (configuration not stated)	–	18.6%
Cc1nc2ccc(C(=O)NCCCOCC3CC3)cc2nc1C	–	3.23%
CCOc1c(OC)cccc1-c1nc2ccc(-c3ccc(OC)c(OC)c3OC)cc2o1	12.6 µM (active)	–
COc1cccc(CN2CCc3c(cc(C(=O)NCCN4CCCCC4)n3C)C2)c1	22.4 µM (active)	–
O=C(NCc1ccc(Cl)nc1)c1c[nH]c2cccnc12	–	-18.6% [at 149 µM]
CC(C)C(=O)Nc1ccc2oc(-c3cccc(Cl)c3)nc2c1	–	-19.6%

Structure (SMILES)	Potency	activity change, negative = inhibition
O=C(COC(=O)CCc1c[nH]c2ccccc12)NC1CC1	–	0.514%
CC(C)c1ccc(/C=C/C(=O)NCCCN2CCOCC2)cc1	–	13.3%
CN1CCN(c2oc(-c3ccccc3)nc2S(=O)(=O)c2ccc3c(c2)OCCO3)CC1	–	13.1%
CC(C)c1nnc(NC(=O)c2cc(Cl)c3c(c2)OCCO3)s1	–	-1.89%
COC(=O)[C@@H]1Cc2c([nH]c3ccccc23)[C@H]2C[C@@H](NCCN3CCOCC3)C[C@@H](c3ccccc3F)N21	17.8 µM (active)	–
Cc1ccc2nc(NC(C)(C)CO)nc(-c3ccccc3)c2c1	–	120%
O=C(NCCCN1CCCC1)c1cccnc1	–	3.9%
O=C(CNc1nc(Cl)nc2nc[nH]c12)NC1CC1	–	-1.28%
CC(C)(C)C(=O)N1CC[C@@H](CC(=O)O)[C@@H](CCN2CCN(c3cccc(C(F)(F)F)c3)CC2)C1	–	19%
COc1cccc(NC(=O)O[C@@H]2CO[C@H]3[C@@H]2OC[C@@H]3Nc2nccc(-c3cccs3)n2)c1	15.8 µM (active)	–
O=C(Nc1ccc(-c2nnc3n2CCCC3)cc1)c1ccccn1	–	-16.1%
Cc1nc2sc3c(c2c2nc(-c4ccc(O)cc4)nn12)CC(C)(C)OC3	–	-15.1%
CNC(=O)c1cccc(-c2cnc3[nH]cc(CC(=O)NCc4cccc(F)c4)c3c2)c1	–	-2.5% [at 86.2 µM]
CN1CCN(Cc2ccc(Nc3ncc(-c4cccnc4)c4c3OCC4)cc2)CC1	–	-29.8% [at 86.2 µM]
COc1cccc(Cn2c(SCc3ccc(C(=O)N4CCCCC4)cc3)nc3ccncc32)c1	–	-2.19%
CCc1nc2nc3c(cn2n1)C(=O)CC(c1ccc(Cl)cc1)C3 (configuration not stated)	–	-0.51%
O=C(Nc1cccnc1)c1ccc2c(c1)OCCN(Cc1ncccn1)C2	–	7.08% [at 86.2 µM]
CCCNC(=O)C(NC(=O)c1cccc(OC)c1)C1CCN(C(=O)c2ccccc2F)CC1 (configuration not stated)	–	-11.5%
CC(C)(C)C(=O)NCCCC(=O)NCc1cccnc1	–	-10.7%
Cc1ccc(Nc2cc(C)nc3c(C)c(C)cc([N+](=O)[O-])c23)c(C)c1	–	-12.7%
COc1cccc(C(=O)N2CCC(C(NC(=O)c3ccccc3C)C(=O)NCC(C)C)CC2)c1 (configuration not stated)	–	4.74%
C=CCNC(=O)N1CC[C@@H](CC(=O)O)[C@@H](CC2=NCCc3ccc(C)cc32)C1	–	-15.8% [at 86.2 µM]

Structure (SMILES)	Potency	activity change, negative = inhibition
COc1ccc(-c2ccc3ncn(C4CC4)c(=O)c3n2)cn1	39.8 µM (active)	–
O=C(Nc1cccc(Cl)c1)N1CCN(c2cc(=O)n3nc(-c4ccco4)sc3n2)CC1	–	15.2%
COCc1cc(=O)n(CC(=O)NCc2ccc(C)cc2)c(N2CCOCC2)n1	–	-28%
CCC(C(=O)Nc1cccc(-c2nc3cccnc3s2)c1C)c1ccccc1 (configuration not stated)	–	-12.9%
O=[N+]([O-])c1ccccc1CN1C[C@H](O)C[C@H]1c1nc(-c2ccc(F)cc2)no1	25.1 µM (active)	–
COc1ccc(-c2cc(N3CCN(C(=O)Cc4cccc(OC)c4)CC3)n[nH]2)cc1	–	-10.2%
COc1ccc(CNC(=O)c2cc3n(n2)CC(c2ccc4c(c2)OCO4)OC3)c(OC)c1 (configuration not stated)	31.6 µM (active)	–
CCCS(=O)(=O)N1CCC(Nc2nccnc2OCC)CC1	15.8 µM (active)	–
CCCCc1nc(SCC(=O)Nc2nnc(C(C)C)s2)n[nH]1	–	-21.5%
COCCNc1ncccc1-c1noc([C@@H]2CCCN2Cc2ccc3c(c2)OCO3)n1	31.6 µM (active)	–
CC(=O)Nc1cccc(-c2nnc3n2CCCC3)c1	–	11.1%
CC(C)NS(=O)(=O)c1ccc(OCC(=O)NC2CCCCCC2)cc1	–	16.2%
CNC(=O)C(C)(C)N1CCC[C@H]1C(=O)N(C)Cc1ccccc1	–	10.2% [at 86.2 µM]
CN(C)c1ccc(C(=O)N[C@H]2C[C@H]3C(=O)NC[C@@H](CCC(=O)N4CCCCC4)N3C2)cc1	–	-22.1%
Cn1nc(CC(=O)Nc2cccc(Cl)c2)c2ccccc2c1=O	–	-6.18%
CCc1nc(-c2ccc(OC3CCN(C(=O)Cc4c[nH]c5ccccc45)C3)cc2)no1 (configuration not stated)	–	7.34%
O=C(O)CCC(=O)NC1CC2(CCN(C(=O)c3ccccc3)CC2)c2ccccc21 (configuration not stated)	–	9.24% [at 115 µM]
N#CC1(NC(=O)COC(=O)CCN=C2NS(=O)(=O)c3ccccc32)CCCCC1	–	6.37%
O=C(c1ccco1)N1Cc2[nH]cnc2C[C@H]1c1nc(-c2ccncc2)no1	–	-23.5% [at 86.2 µM]
